This note sets out measurements from PubChem BioAssay (NCI).

The panel holds about 83,000 compounds, 20% with a hit somewhere; the sample as a whole holds those more often.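 Treatment: one concentration, 48 hours, 96-well format. Scoring: percent growth, with anything below 10 considered active.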 Calls of active or inactive are those of the source.

The assay concerns HL-60(TB) leukemia. Put plainly: NCI-60 one-dose screen, 48 h (100 = growth as untreated, 0 = no growth, -100 = all killed). The settings on record: 10 µM unless noted.
For `O=c1[nH]c(CN2CCN(c3ccccc3F)CC2)nc2sc3c(c12)CCC3`, the growth is 116% (inactive).

On to `CSC1SCC2C(=O)N(C)C(C(C)C)C(=O)OCC(NC(=O)c3cnc4ccccc4n3)C(=O)NC(C)C(=O)N(C)C1C(=O)N(C)C(C(C)C)C(=O)OCC(NC(=O)c1cnc3ccccc3n1)C(=O)NC(C)C(=O)N2C` (stereo not drawn), for which the growth is -51.1% (active).

Regarding `O=C(OCc1ccc2c(Cl)cc(Cl)c(O)c2n1)N1CCN(C(=O)c2cc3ccccc3[nH]2)CC1`, the growth was 31% (inactive).

For the molecule `CCCCCN1C(=O)/C(=c2\sc3n(c2=O)C2C(NN=3)N(CC)C(=O)N2CC)c2ccccc21` (stereo not drawn), the growth was -56.6% (active).

For `CC(N)C(=O)NNc1n[nH]c(=S)n1N` (stereo not drawn), the growth is 101% (inactive).

For the molecule `COc1cc2ncnc(Nc3ccc(S(=O)(=O)Nc4nccs4)cc3)c2cc1OCCCN1CCOCC1`, the growth is 112% (inactive).

In the case of `O=S(=O)(c1ccc(N/N=C\c2ccccc2Cl)cc1)c1ccc(N/N=C/c2ccccc2Cl)cc1`, the growth is 74% (inactive).

In the case of `O=C1C(Cl)=C(Nc2ccc(S(=O)(=O)N3CCOCC3)cc2)C(=O)c2ccccc21`, the growth was -17.7% (active).

As to `CNc1ncc2cc(-c3cc(NC(=O)NCCC(C)(C)C)c(F)cc3C)c(C)nc2n1`, the growth is 6.32% (active).

Consider `CNC(=O)c1cccc(Cn2nc(C)c(NC(=O)c3ccc(COc4ccc(C(F)(F)F)cc4C)cc3)c2C)n1`, for which the growth is 36.7% (inactive).

For `COc1ccc2c(c1)/C(=C\c1sc(=S)[nH]c1O)C(C(=O)O)=N2`, the growth is 101% (inactive).

Turning to `COc1ccc(C2CC(c3ccc(-c4ccccc4)cc3)=NN2c2ccc(S(N)(=O)=O)cc2)cc1` (stereo not drawn), the growth is 69.4% (inactive).

As for `O=C(Nc1ccc(-n2ccc3c(NC(=O)c4ccccc4)ncnc32)cc1)c1ccc(Cl)c(C(F)(F)F)c1`, the growth is 34.6% (inactive).

Regarding `CCN1CCN(CCCN(C[C@H]2Cc3ccccc3CN2)[C@H]2CCCc3cccnc32)CC1`, the growth is 62.8% (inactive).

In the case of `CC(=O)OC[C@]12CC[C@@H]([C@@H](C)C(N)=O)[C@@H]1[C@H]1CC[C@@H]3[C@@]4(C)CC[C@H](OC(C)=O)C(C)(C)[C@@H]4CC[C@@]3(C)[C@]1(C)CC2`, the growth was -23.1% [100 µM] (active).

For `C=C(C)[C@@H]1CC[C@]2(C(=O)NCCCCCCN(CCCN)CCCN)CC[C@]3(C)[C@H](CC[C@@H]4[C@@]5(C)CC[C@H](OCCCN)C(C)(C)[C@@H]5CC[C@]43C)[C@@H]12`, the growth was 37% [100 µM] (inactive).

Consider `COc1cc(-c2nn(-c3cccc(NC(=O)c4cccc(C(F)(F)F)c4)c3)cc2-c2ccncc2)ccc1Cl`, for which the growth was 1.93% (active).

Take `COc1cc(C(=O)N/N=C/c2cc3cc(OCc4ccccc4)ccc3nc2OC)cc(OC)c1OC`: the growth is 98.9% (inactive).

On to `Nc1ncnc2c1ncn2C1OC(COP(=O)(O)O)C(O)C1O` (stereo not drawn), for which the growth was 102% (inactive).

In the case of `O=c1c(/C=C/c2c(O)ccc3ccccc23)nnc2sc(-c3cccc([N+](=O)[O-])c3)nn12`, the growth is 11.2% (inactive).

For `CCN(CC)CC(C)Nc1ccc(C)c2sc3ccccc3c(=O)c12` (stereo not drawn), the growth is 50.8% (inactive).

Regarding `CN1C(=O)c2cc(Cl)nc3c(NC(=O)c4cccc(Cl)c4)c(Cl)c(NC(=O)c4cccc(Cl)c4)c1c23`, the growth is -30.7% (active).

Take `COc1cc2c(cc1-c1c(C)noc1C)ncc1nc(C3CCCCC3)n([C@H](C)COC(F)F)c12`: the growth is 31% (inactive).

Regarding `O=C1OC2C(I)C3CC2C1C3c1ccccc1` (stereo not drawn), the growth was 85.7% (inactive).

For the molecule `O=C(CSc1nc2c(n1Nc1ccccc1)-c1ccccc1SC2)Nc1nc(-c2ccc(Cl)cc2)cs1`, the growth is 104% (inactive).

`Nc1ccc(N=Nc2ccccc2)cc1[N+](=O)[O-]`: the growth was 97.1% (inactive).

Regarding `CCNC(=O)C1CCCN1C(=O)C(CCCN=C(N)N)NC(=O)C(CC(C)C)NC(=O)C(CC(C)C)NC(=O)C(Cc1ccc(O)cc1)NC(=O)C(CO)NC(=O)C(Cc1c[nH]c2ccccc12)NC(=O)C(Cc1cnc[nH]1)NC(=O)C1CCC(=O)N1` (stereo not drawn), the growth is 113% (inactive).

On to `N=C(N)c1ccc(-c2ccc(-c3ccc(Cl)c(Cl)c3)o2)cc1`, for which the growth was -45.5% (active).

With `O=C(Nc1cccc([N+](=O)[O-])c1)c1ccc(Cl)c(Cl)c1`, the growth was 87.8% (inactive).

As to `O=c1[nH]c2cc(Cl)c(Cl)cc2n2cc3ncccc3c12`, the growth was 65.5% (inactive).

Turning to `O=C(N/N=C/c1ccccc1Cl)c1cccc2ccccc12`, the growth was 127% (inactive).

`N#CSCc1ccc(CSC#N)c(Cl)c1`: the growth was 23% (inactive).

Take `CCOC(=O)C1=NN(c2ccc(Cl)cc2)C2C3N(c4ccc(Cl)cc4)N=C(C(=O)OCC)N3c3ccccc3N12` (stereo not drawn): the growth is -67.8% (active).
